Test results as given in PubChem BioAssay AID1117282 (The Scripps Research Institute Molecular Screening Center, 2014).
Some of the results follow. Values without a mark were called inactive.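 How the source made its calls: active means mean inhibition across replicates above a set limit taken from the earlier primary screen (cut at about 11% in these data); inactive means the rest.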

What follows are compounds tested against RNA-editing ligase 1, mitochondrial (Trypanosoma brucei brucei) (UniProt P86926) (assay: TbREL1 RNA ligase inhibitors, confirmation, biochemical, FRET fluorescence, triplicate (AID 1117282;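 further: 0% = REL1 with substrate and DMSO and 100% = REL1 plus control inhibitor NSC42067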)). Conditions: TbREL1 RNA ligation, at 9.66 µM, hits give high values.
RNA-editing ligase 1, mitochondrial (Trypanosoma brucei brucei), sequence (P86926 whole entry, looked up): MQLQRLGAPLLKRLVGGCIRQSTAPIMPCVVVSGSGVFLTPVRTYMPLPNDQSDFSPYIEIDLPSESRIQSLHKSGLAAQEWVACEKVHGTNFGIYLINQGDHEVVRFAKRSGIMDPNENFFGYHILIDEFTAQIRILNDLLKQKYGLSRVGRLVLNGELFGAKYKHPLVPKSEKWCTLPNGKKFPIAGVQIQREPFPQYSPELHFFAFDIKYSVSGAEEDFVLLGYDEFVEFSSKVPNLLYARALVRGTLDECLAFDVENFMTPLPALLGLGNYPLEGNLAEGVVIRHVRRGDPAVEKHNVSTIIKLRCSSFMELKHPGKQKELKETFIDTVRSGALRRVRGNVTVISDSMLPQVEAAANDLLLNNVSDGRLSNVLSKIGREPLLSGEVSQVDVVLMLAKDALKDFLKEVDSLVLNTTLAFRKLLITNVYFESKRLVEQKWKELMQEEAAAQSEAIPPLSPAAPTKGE

Point of comparison: `CC1CCCCN1Cc1cccnc1` (stereo not drawn), inhibition 5.17%. Against it:
- O=c1[nH]c2ccccc2n1C1CCN(C(c2ccccc2)c2nnnn2Cc2ccccc2)CC1 (stereo not drawn) — lower, 1.44%
- CN1CCN(c2cc(N3CCNCC3)ccc2[N+](=O)[O-])CC1 — higher, 9.79%
